The record followed here is PubChem BioAssay AID1508602 (The Scripps Research Institute Molecular Screening Center, 2020).

The campaign covered roughly 650,000 compounds. About 6,800 (1%) were called active. The sample holds actives, similar compounds and a random draw of the others, so the mix is not that of the screen. A number with no mark means an inactive call. Rule as the data show it: active = activation above about 4.9%; inactive = the rest.

G-protein coupled receptor 151 (Homo sapiens), sequence (Q8TDV0 whole entry, looked up): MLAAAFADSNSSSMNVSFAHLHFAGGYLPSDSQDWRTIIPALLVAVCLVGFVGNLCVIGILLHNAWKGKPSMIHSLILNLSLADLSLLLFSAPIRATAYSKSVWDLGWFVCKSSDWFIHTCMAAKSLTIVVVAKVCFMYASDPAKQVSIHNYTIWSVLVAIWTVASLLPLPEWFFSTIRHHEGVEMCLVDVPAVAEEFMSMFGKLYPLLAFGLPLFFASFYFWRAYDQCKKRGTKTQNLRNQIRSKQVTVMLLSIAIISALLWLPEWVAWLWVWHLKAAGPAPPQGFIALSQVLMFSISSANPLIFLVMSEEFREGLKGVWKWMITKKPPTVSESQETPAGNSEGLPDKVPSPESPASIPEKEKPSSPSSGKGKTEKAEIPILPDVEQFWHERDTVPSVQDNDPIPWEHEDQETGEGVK

The experiment concerns the target G-protein coupled receptor 151 (Homo sapiens) (UniProt Q8TDV0). The experiment can be described thus: activates the human receptor GPR151, primary screen, cell-based, PathHunter beta-arrestin, luminescence (AID 1508602).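 Also: 0% = median of compound wells and 100% = cells with positive control.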 Particulars: PathHunter beta-arrestin GPR151 cells, at 11.2 µM, hits give high values.
With `COc1ccccc1N1CCN(Cc2cccc(O)c2)CC1`, the activation was 0.277%.

Turning to `O=c1cccc2n1CC1CC2CN(Cc2ccc(F)cc2)C1` (stereo not given), the activation was 1.89%. Then `CCOC(=O)C1=C(N)Oc2n[nH]c(C)c2C12C(=O)Nc1ccc(Br)cc12` (stereo not given), with 0.383%. For `COc1cc(Br)cc(CN2CC3CC(C2)c2cccc(=O)n2C3)c1O` (stereo not given), the activation is -0.476%. For the molecule `Cc1cc(Cl)ccc1C(=O)C1CCCN(Cc2ncc[nH]2)C1` (stereo not given), the activation is -0.596%. Then `CC[n+]1c(/C=C/C=C2\N(C)c3ccccc3C2(C)C)n(-c2ccccc2)c2ccc(Cl)cc21`, with 5.9% (active); and `CCOC(=O)C1=C(C)OC(N)=C(C(=O)OC)C12C(=O)Nc1ccc(Br)cc12` (stereo not given), with -0.299%. The figure for `CC(C)c1ccc(NC(=O)c2cc3cccnc3n(Cc3ccc(F)cc3)c2=O)cc1` is 1.47%. Then `O=C(NCC(c1cccnc1)N1CCN(c2ccccc2)CC1)Oc1ccccc1` (stereo not given), with 0.68%; and `C=CCOC(=O)C1=C(C)OC(N)=C(C(=O)OCC)C12C(=O)N(CC=C)c1ccccc12` (stereo not given), with -0.446%.

Consider `COc1ccccc1N1C(=O)NC(=O)/C(=C\c2ccc(Cl)cc2Cl)C1=O`, for which the activation was 0.657%. The figure for `Cc1ccc(Cc2nc[nH]c2C)cc1` is 0.705%; for `COc1cc(/C=C2\C(=O)NC(=O)N(c3ccccc3)C2=O)ccc1O` it is 8.77% (active).

Regarding `COc1ccc(CCNCc2ccc(O)cc2)cc1`, the activation was 1.2%.

On to `O=C(O)C1C2CC3CC(C2)CC1(n1ncc(NC2CCCC2)c(Cl)c1=O)C3` (stereo not given), for which the activation is 1.35%. Then `COc1ccccc1N1CCN(C(CNC(=O)Oc2ccccc2)c2cccnc2)CC1` (stereo not given), with 9.52% (active); and `C=CCN1C(=O)NC(=O)/C(=C/c2ccc(O)c(OC)c2)C1=O`, with -0.157%. With `CCOC(=O)C1=C(N)OC2=C(C(=O)CCC2)C12C(=O)Nc1ccc(Br)cc12` (stereo not given), the activation was 9.15% (active).

On to `O=C(Cc1cccs1)N1CCN(Cc2nnnn2-c2ccc(F)cc2)CC1`, for which the activation was 1.07%. Consider `COc1cc(NC(=O)CCc2nc(C3=CCN(C)CC3)no2)cc(OC)c1OC`, for which the activation was -0.399%.
